Data on 48 molecules can be found in PubChem BioAssay AID2676 (National Center for Advancing Translational Sciences (NCATS), 2010).

Screen size: about 370,000 compounds; about 1,100 (0.3%) were called active. Not shown: some 1% with an inconclusive outcome. The entries come from a sample that favours actives as a whole. Unmarked numbers belong to inactive results. Calls come from the whole dose curve; as a rule, active = well fitted activation curve with a large enough effect; inconclusive = small, poorly fitted or top-dose-only effect; inactive = flat fitted curve, though single readings scatter.
% is set by controls: 0 for no effect and ±100 for the full control effect; potency is the fitted concentration of half-maximal effect.

Sequence of Relaxin receptor 1 (Homo sapiens) (Q9HBX9 whole entry, looked up): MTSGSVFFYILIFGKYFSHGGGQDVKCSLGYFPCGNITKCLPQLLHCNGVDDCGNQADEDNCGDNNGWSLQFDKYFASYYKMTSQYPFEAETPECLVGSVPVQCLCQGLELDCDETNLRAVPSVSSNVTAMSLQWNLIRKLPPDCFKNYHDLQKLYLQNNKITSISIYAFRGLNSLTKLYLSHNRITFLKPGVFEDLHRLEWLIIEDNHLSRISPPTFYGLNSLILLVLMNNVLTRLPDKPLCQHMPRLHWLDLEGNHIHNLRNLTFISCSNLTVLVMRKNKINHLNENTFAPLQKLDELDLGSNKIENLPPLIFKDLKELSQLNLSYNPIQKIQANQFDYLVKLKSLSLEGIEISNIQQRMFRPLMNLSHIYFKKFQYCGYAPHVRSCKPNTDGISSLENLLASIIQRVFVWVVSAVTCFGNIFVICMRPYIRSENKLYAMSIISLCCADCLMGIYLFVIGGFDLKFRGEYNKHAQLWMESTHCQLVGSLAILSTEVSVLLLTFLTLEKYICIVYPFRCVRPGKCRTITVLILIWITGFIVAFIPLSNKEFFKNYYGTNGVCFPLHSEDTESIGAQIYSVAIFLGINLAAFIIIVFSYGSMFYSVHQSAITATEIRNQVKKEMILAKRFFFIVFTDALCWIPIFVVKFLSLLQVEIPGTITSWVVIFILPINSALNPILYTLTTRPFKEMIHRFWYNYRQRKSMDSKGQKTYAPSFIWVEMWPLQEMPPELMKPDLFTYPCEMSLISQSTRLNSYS

The assay concerns the target Relaxin receptor 1 (Homo sapiens) (UniProt Q9HBX9). As to the kind of experiment: qHTS Assay for Agonists of the Relaxin Receptor RXFP1. Note: nearly all actives have a fitted effect of over 60% in size. As to conditions: HEK293T-RXFP1 cAMP TR-FRET, 30 min; series mostly up to 57.5 µM; activation: at the top concentration. The source says:
NIH Chemical Genomics Center [NCGC] NIH Molecular Libraries Probe Production Centers Network [MLPCN] MLPCN Grant: R03 MH085705-01A1 Assay Submitter (PI): Alexander Agoulnik NCGC Assay Overview: The relaxin hormone is involved in the variety of biological functions in normal tissues and diseases. The role of relaxin is well-established in female reproduction and parturition, mammary gland and endometrial development, maintenance of myometrial quiescence during pregnancy. Relaxin signaling through its G protein-coupled receptor (GPCR) RXFP1 results in ECM remodeling through regulation of collagen deposition, cell invasiveness, proliferation and overall tissue homeostasis. […] Recombinant human relaxin (rhRlx) is currently being tested in clinical trials as a protective agent in congestive heart failure, in treating severe preeclampsia, and as an anti-fibrotic agent in systemic sclerosis. Upon relaxin binding RXFP1 activation leads to the activation of adenylate cyclase (AC) via Gs. cAMP will activate PKA, which phosphorylates many signaling proteins. Thus, detection of cAMP increase is an easy and reliable indication of relaxin receptor activation. To screen for agonists of the relaxin receptor, a HEK293T cell line stably transfected with RXFP1 was used. RXFP1 activation was assayed by changes in cAMP levels as detected with a time-resolved fluorescence energy transfer (TR-FRET) cAMP detection kit.
NCGC Assay Protocol Summary: This is a cell-based assay for cAMP second messenger response to screen for agonists of the RXFP1 receptor. The assay was conducted in the presence of a PDE4 inhibitor (Ro 20174). The cells were lysed and the cAMP levels were measured with a TR-FRET cAMP kit. Presence of cAMP in the cell lysate disrupts binding between the cryptate-labeled anti-cAMP and d2-labeled cAMP pair, leading to a decrease in the TR-FRET signal. Data were normalized to the controls for basal activity (buffer only) and 100% activity (29 nM porcine relaxin). The EC50 values were determined from concentration-response data modeled with the standard Hill equation 1536-well assay protocol for the HEK293 RXFP1 cAMP assay: (1) Add 3 ul HEK293 RXFP1 cell culture. 2000 cells/well in DMEM/F12, 10% FBS, 1x Pen/Strep (dispensed offline with MultiDrop Combi). (2) Incubate 16-24 hr at 37C, 5% CO2. (3) Add 1 ul 400uM Ro20174 in DPBS, 0.05% BSA, 0.005% Tween 20. (3) Add 23 nl compounds in DMSO solution. Final concentration was 0.5 - 58 uM. (4) Incubate 30 min at 37C, 5% CO2. (5) Add 1 ul cAMP-d2 in lysis buffer (HTRF cAMP HiRange kit, CisBio). (6) Add 1 ul anti-cAMP antibody-cryptate in lysis buffer (HTRF cAMP HiRange kit, CisBio). (7) Incubate 30 min at room temperature. (6) Detect the assay plate in a ViewLux plate reader (PerkinElmer) with Ex=320 nm, Em1=615 nm and Em2=665 nm. Keywords: relaxin, RXFP1, RXFP2, G-protein coupled receptor, cAMP, agonist, high throughput screening, MLSMR, MLSCN, NIH Roadmap, qHTS and NCGC
Take `COC(=O)c1ccccc1NC(=O)C(Cc1ccccc1)N1Cc2ccccc2C1=O` (stereo not drawn): the “activation” value was 4.06%.

Regarding `Cc1nn(Cc2ccc(F)cc2)c(C)c1NC(=O)c1cc(CC(C)C)on1`, the “activation” value is -1.08%.

Consider `COc1ccc(S(=O)(=O)N2CCOCC2)cc1NC(=O)CSc1ncnc2ccccc12`, for which the Potency is 15.8 µM (active).

Regarding `Cc1c(-c2nsc(NC(=O)c3cccc(Cl)c3)n2)nnn1-c1ccccc1C(F)(F)F`, the “activation” value is -0.886%.

Turning to `COc1cccc(-n2c(=O)c3c(C)c(C(=O)N(C)C)sc3n(Cc3cccc(C)c3)c2=O)c1`, the “activation” value was 2.04%.

On to `Cn1c(=O)c2c(ncn2CC(=O)N/N=C/c2cn[nH]c2-c2ccc(F)cc2)n(C)c1=O`, for which the Potency is 14.1 µM (active).

Regarding `CCOc1ccccc1NC(=O)Cn1c(=O)n(Cc2ccccc2)c(=O)c2c(C)c(C(=O)N(C)C)sc21`, the “activation” value is 2.17%.

Turning to `Cc1ccc(-c2nn(CCC(=O)Nc3ccc(OC(F)(F)F)cc3)c(=O)c3ccccc23)cc1`, the “activation” value is 6.25%.

`CCOc1ccc(CCNC(=O)CN(c2ccc(C)cc2)S(=O)(=O)N(C)C)cc1OCC`: the “activation” value was 2%.

As to `Cc1cnc(NC(=O)Cn2cnc3c2c(=O)n(C)c(=O)n3C)s1`, the “activation” value is 15.8%.

`O=C(Cn1c(=O)n(-c2ccc(F)cc2)c(=O)c2sccc21)Nc1cccc(C(F)(F)F)c1`: the “activation” value is 0.102%.

Regarding `Cc1cc(C)cc(NC(=O)Cn2nc(N3CCN(c4ccccc4)CC3)ccc2=O)c1`, the “activation” value was 0.0868%.

On to `COC(=O)c1ccccc1NC(=O)c1ccc(COc2ccccc2Cl)o1`, for which the “activation” value was 2.52%.

Regarding `COc1ccc(Cn2ccnc2SCC(=O)NCc2ccco2)cc1`, the “activation” value was 2.97%.

Consider `Cc1ccccc1NC(=O)c1cc2c([nH]c1=O)CC(C)(C)CC2=O`, for which the “activation” value is 19%.

As to `O=C(NC1CC(=O)N(c2ccc(F)cc2)C1)c1ccc(S(=O)(=O)N2CCCC2)cc1` (stereo not drawn), the “activation” value is 1.57%.

`CN(CC(=O)Nc1ccc(F)c(F)c1F)C(=O)Cn1cnc2c1c(=O)n(C)c(=O)n2C`: the “activation” value is 9.55%.

Turning to `Cc1cccc(NC(c2cccc(F)c2)c2ccc3ccc(C)nc3c2O)n1` (stereo not drawn), the “activation” value was 1.58%.

In the case of `O=C(Nc1ccc(Br)cc1)c1cc2nc(-c3ccccc3)cc(-c3ccccc3)n2n1`, the “activation” value was 3.76%.

Take `CCCCN1C(=O)c2[nH]nc(-c3ccccc3O)c2C1c1cccc(OCc2ccccc2)c1` (stereo not drawn): the “activation” value is 1.42%.

On to `COc1ccc(S(=O)(=O)N2CCOCC2)cc1NC(=O)Cc1c(F)cccc1Cl`, for which the “activation” value is -0.855%.

Turning to `CCOc1ccc2oc(=O)cc(CN3CCN(C(=O)c4ccc(F)cc4)CC3)c2c1`, the “activation” value was 1.02%.

On to `CCCNc1ncnc2c1c(-c1ccccc1)cn2-c1ccc(OCC)cc1`, for which the “activation” value is 4.06%.

As for `COc1ccc2oc(-c3ccc(C)c(NC(=O)c4sc5ccccc5c4Cl)c3)nc2c1`, the “activation” value was 2.29%.

As for `Cc1ccc(Cl)cc1N(C)C(=O)C1CCCN(c2ncnc3onc(-c4ccc(F)cc4)c23)C1` (stereo not drawn), the “activation” value is 0.553%.

Consider `COc1ccc(-c2nc3c(c(SCC(=O)Nc4ccc(C(=O)O)cc4)n2)Cc2ccccc2O3)cc1`, for which the “activation” value is 21.7%.

Turning to `CCCCN1CC(c2nc3ccccc3n2CCCCOc2ccc(C)cc2C)CC1=O` (stereo not drawn), the “activation” value is -4.27%.

On to `CCOc1ccc(C(=O)Nc2ccc3nc4c(c(Nc5ccccc5OC)c3c2)CCCC4)cc1`, for which the “activation” value is -0.31%.

For the molecule `O=C(CCn1c(=O)c2sccc2n(Cc2ccc(F)cc2)c1=O)NCc1ccc2c(c1)OCO2`, the “activation” value was 13.4%.

Take `O=C(NCCCc1ccccc1)c1ccc2c(c1)sc1nc(-c3ccc(F)cc3)cn12`: the “activation” value is -1.38%.

Consider `COc1cc(Cl)c(NC(=O)C(NS(=O)(=O)c2cccs2)C(C)C)c(OC)c1` (stereo not drawn), for which the “activation” value was -2.63%.

Consider `O=C(NCCc1ccccc1)c1cnc2sc(N3CCCC3)nn2c1=O`, for which the “activation” value was 8.9%.

As to `C=Cc1ccc(Cn2c(C(=O)O)c(CNC3CCCC3)c3ccc(C)cc32)cc1`, the “activation” value was 0.0544%.

For the molecule `CC(C)(C)c1ccc(OCC(=O)N2CCC(c3nc4ccccc4s3)CC2)cc1`, the “activation” value is -0.849%.

As to `COc1cccc(CNC(=O)Cn2c(=O)c3cccn3c3ccc(F)cc32)c1OC`, the “activation” value is 2.2%.

Consider `O=C(c1ccc(C(F)(F)F)cc1)N1CCC(c2nc(-c3ccc(S(=O)(=O)N4CCCC4)cc3)no2)CC1`, for which the “activation” value is -4.31%.

For `CCN(C(=O)c1sc2cc(OC)ccc2c1Cl)c1ccccc1`, the “activation” value was 1.04%.

Regarding `COc1cccc(C2C(C(=O)Nc3ccc(C)cc3C)=C(C)Nc3c(C(=O)Nc4ccccc4)cnn32)c1` (stereo not drawn), the “activation” value is -1.61%.

With `COc1ccc(S(=O)(=O)Nc2cc3c(C(=O)OC(C)C)c(C)oc3c3ccccc23)cc1`, the “activation” value was 1.2%.

In the case of `CCCCOc1ccc(CNC(=O)c2ccc3c(c2)N(C)C(=O)C2CCCCN32)cc1` (stereo not drawn), the “activation” value was -0.99%.

`O=C(c1ccc2c(c1)N(Cc1ccccc1)C(=O)c1ccccc1S2(=O)=O)N1CCC(Cc2ccccc2)CC1`: the “activation” value is 0.856%.

`COc1cccc(C(=O)N(Cc2cccc(Cl)c2)Cc2ccco2)c1`: the “activation” value was 1.03%.

For `COc1ccc(S(=O)(=O)N2CCOCC2)cc1NC(=O)CSc1cc(C)ccc1C`, the “activation” value was -2%.

On to `COc1ccccc1-c1nnc(SCC(N)=O)o1`, for which the “activation” value was 11.1%.

Turning to `CCOc1cccc(CC(=O)N2CCc3c([nH]c4ccccc34)C2c2ccc(OC)cc2)c1OCC` (stereo not drawn), the “activation” value was 4.11%.

With `CCCS(=O)(=O)c1c(Nc2ccccc2C)sc(C(=O)c2ccccc2)c1N`, the “activation” value was 1.63%.

With `COC(=O)c1ccc(CSc2ccc3nnc(-c4ccccc4)n3n2)o1`, the “activation” value was 7.04%.

`COCCNC(=O)c1cc(-c2cccc(Cl)c2)on1`: the “activation” value was -2.02%.
